# ± gives the standard deviation of the averaged measurements. Whole data set: some 33,000 sequences, median “E-score (dimensionless, -0.5 to 0.5)” near -0.049, cut for the highest 2% near 0.37. The list comes from a sample in which the highest values are over-represented; it also holds similar and randomly drawn sequences.
# System: T1, PmTbr T-box DNA-binding domain (GST fusion)
# T1 sequence: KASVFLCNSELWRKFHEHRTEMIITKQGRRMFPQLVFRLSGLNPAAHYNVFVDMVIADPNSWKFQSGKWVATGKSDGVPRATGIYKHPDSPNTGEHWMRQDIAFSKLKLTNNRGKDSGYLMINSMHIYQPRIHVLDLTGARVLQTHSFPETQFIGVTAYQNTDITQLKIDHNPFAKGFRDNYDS
# Test: PBM E-score of 8-mer (E-score (dimensionless, -0.5 to 0.5)); Tbr is Tbrain of the sea star Patiria miniata (Pm) or the sea urchin Strongylocentrotus purpuratus (Sp); higher = stronger binding preference
# Conditions: the construct has about 5 more residues each side
# Summary of the method: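 Universal Agilent oligonucleotide arrays, made double-stranded by primer extension, were incubated with 200 nM GST-fused Tbr T-box DNA-binding domain in PBS (pH 7.5). The protein was expressed in BL21 E. coli at 20 °C and purified by glutathione affinity chromatography. After scanning and quantification, the Universal PBM Analysis Suite assigned an enrichment E-score to each ungapped 8-mer, averaged over duplicate arrays.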
row,Sequence,PBM E-score of 8-mer
1,CATCGCGA,0.15 ± 0.043
2,GGTGCGTA,0.2616 ± 0.00075
3,AGGTACCA,-0.0398 ± 0.018
4,GACTGCGC,-0.107 ± 0.044
5,AATTCATA,-0.105 ± 0.05
6,AACTGATG,0.0361 ± 0.047
7,AAGTGTGA,0.48967 ± 0.00029
8,AACAAGCT,-0.168 ± 0.035
9,ATTGACAG,0.15 ± 0.052
10,ATGTGCTG,0.1768 ± 0.001
11,TCTATCCA,-0.354 ± 0.0079
12,GGGTCTGA,-0.157 ± 0.028
13,GGGCGTGA,0.429 ± 0.0092
14,CTCGGGAC,-0.18 ± 0.058
15,TCAAGAAA,-0.17 ± 0.11
16,AGCACTTC,0.313 ± 0.012
17,AGTTGTTA,0.388 ± 0.011
18,GGGTGGGA,0.237 ± 0.011
19,ATGCTGCC,-0.293 ± 0.037
20,CAGAAGCG,0.103 ± 0.04
21,GGCTTAAA,-0.302 ± 0.016
22,CCACCTTA,0.246 ± 0.036
23,GTCACACA,0.3901 ± 0.0019
24,CGAGGAGC,-0.0722 ± 0.028
25,AGAGAAAG,0.0684 ± 0.065

row,Sequence,PBM E-score of 8-mer
1,GACCTTGC,-0.145 ± 0.021
2,CCTTCGCG,0.2566 ± 0.0012
3,GGTGTCAC,0.481 ± 0.0062
4,CAGTGTTA,0.322 ± 0.0036
5,GTGTGCCA,0.237 ± 0.025
6,GGCAACGA,0.0835 ± 0.033
7,AATCAACA,0.231 ± 0.033
8,CTAGCCAG,-0.185 ± 0.027
9,CTTCTCAC,0.365 ± 0.01
10,ACATCGTA,-0.0767 ± 0.038
11,CTTAACAC,0.434 ± 0.013
12,GTATCTCA,0.138 ± 0.024
13,CGAGACTC,0.0667 ± 0.093
14,CGTGTGGA,0.284 ± 0.0037
15,ACACTGAC,0.209 ± 0.018
16,GACCTCGA,-0.0343 ± 0.13
17,CAATCGCG,0.269 ± 0.026
18,ACAGATAC,-0.0952 ± 0.059
19,CGGTGTAG,0.134 ± 0.1
20,ATGTCCAG,-0.0643 ± 0.0044
21,CACTAAGA,0.0202 ± 0.013
22,AATGTCAG,0.0135 ± 0.012
23,CTCAAGAA,-0.0351 ± 0.062
24,TCTGTGAA,0.253 ± 0.0052
25,CTGTCACA,0.4 ± 0.0052

row,Sequence,PBM E-score of 8-mer
1,ATACTCCG,-0.00617 ± 0.029
2,AAATGTGG,0.0797 ± 0.052
3,CCGCTACG,-0.186 ± 0.064
4,ACTATGCT,0.00416 ± 0.025
5,GTCGCACA,0.353 ± 0.025
6,GATAGCCA,-0.257 ± 0.028
7,AGGGTGAT,0.197 ± 0.018
8,CAAACCCC,-0.155 ± 0.069
9,GAGGCGCC,0.269 ± 0.018
10,TTGCGAAA,0.349 ± 0.034
11,CTGTCACC,0.428 ± 0.013
12,TCCTAGAA,-0.0822 ± 0.13
13,GTCACCTA,0.4173 ± 0.0026
14,ATCGAACA,-0.0797 ± 0.051
15,CCCAAGGG,-0.052 ± 0.028
16,AGGAGGTA,-0.0739 ± 0.034
17,GCACTTAC,0.178 ± 0.015
18,CTATCACA,0.305 ± 0.009
19,ATTTGGTC,-0.154 ± 0.024
20,GGCGAACA,0.0467 ± 0.018
21,CCTAACAC,0.4369 ± 0.0041
22,GAGGTGCA,0.367 ± 0.0099
23,CAGGCTTA,-0.197 ± 0.047
24,TGCAGGAA,-0.153 ± 0.036
25,TCTCACCA,0.372 ± 0.011

row,Sequence,PBM E-score of 8-mer
1,GACAGCGC,0.0941 ± 0.072
2,CTTGGCAC,0.352 ± 0.016
3,CTTGCACA,0.148 ± 0.026
4,AATGTCAT,-0.164 ± 0.033
5,AGTCACCC,-0.0493 ± 0.13
6,ACAGGCTC,0.0148 ± 0.018
7,AGTGCTAA,0.421 ± 0.012
8,CCGACACG,0.261 ± 0.013
9,AAGGTGCA,0.4 ± 0.011
10,CTAGTAAG,-0.0596 ± 0.04
11,AAACACCA,0.268 ± 0.0077
12,GGTGCTAC,0.434 ± 0.0055
13,AGGCTCTG,-0.0891 ± 0.012
14,ATAGTGTA,0.0192 ± 0.0016
15,AAAATTCT,-0.1 ± 0.051
16,CTTCGATA,-0.00351 ± 0.034
17,CCTACCAG,0.00153 ± 0.031
18,ACTAGGTC,-0.143 ± 0.0081
19,AGTAGAGC,0.00365 ± 0.047
20,AGGTGCGC,0.293 ± 0.023
21,ATAGAACC,-0.0785 ± 0.034
22,CAGCAATC,-0.21244 ± 7.8e-05
23,ACTCCTTC,0.0419 ± 0.014
24,CCAGGTGA,0.339 ± 0.023
25,CCCTAGGG,-0.16 ± 0.025

row,Sequence,PBM E-score of 8-mer
1,ATCACACA,0.418 ± 0.01
2,CTAACACC,0.4751 ± 0.004
3,CGTGTGAC,0.4054 ± 0.0011
4,GATGTCAC,0.304 ± 0.0034
5,AATCTCAT,-0.0261 ± 0.042
6,CCCACCCA,0.0945 ± 0.0051
7,CGTATTCA,0.165 ± 0.051
8,ACTGCGAG,0.179 ± 0.04
9,AAGGTGCT,0.441 ± 0.0066
10,AGCGACAC,0.317 ± 0.054
11,ACGCGCGG,0.19 ± 0.031
12,AAGTGCGC,0.138 ± 0.026
13,ATTGCCTA,-0.134 ± 0.077
14,CCGTGTCA,0.236 ± 0.0063
15,GCGGTGTA,-0.136 ± 0.021
16,CTGTGTGC,-0.0563 ± 0.038
17,AAAAGTGA,0.197 ± 0.059
18,ACGTGCGG,0.191 ± 0.05
19,GTCACCGA,0.127 ± 0.041
20,CACCAGTA,0.132 ± 0.018
21,ACCTACTG,0.0087 ± 0.021
22,ATTCCTCC,-0.291 ± 0.034
23,CACCTTCG,0.431 ± 0.02
24,TGCCCACA,-0.0968 ± 0.015
25,ATTCCTCG,-0.0674 ± 0.053

row,Sequence,PBM E-score of 8-mer
1,ATGTGACA,0.4393 ± 0.0026
2,GCACCTTA,0.4187 ± 0.0021
3,CACCTTAC,0.394 ± 0.0074
4,GACTGAGA,-0.181 ± 0.085
5,AGGTCACA,0.27 ± 0.017
6,AGGTGATG,0.4179 ± 0.0014
7,CGTGACAA,0.407 ± 0.025
8,CCGTCACC,0.356 ± 0.03
9,ACAGCCTC,-0.206 ± 0.14
10,CAGATGCG,-0.135 ± 0.048
11,GGGCGCGA,0.409 ± 0.02
12,AATGTTAA,-0.0297 ± 0.11
13,ATCTCACG,0.294 ± 0.016
14,AGTGCGGA,0.265 ± 0.0086
15,GCTTGTGA,0.187 ± 0.0082
16,AAAACCTG,0.191 ± 0.063
17,CGTCACAG,0.243 ± 0.014
18,ACACTTCC,0.428 ± 0.016
19,CCATGAGC,-0.138 ± 0.16
20,CGTGACGC,0.232 ± 0.0054
21,ACCACCAT,0.1243 ± 0.0012
22,AGCGTCCT,-0.167 ± 0.046
23,TAGCACCA,0.403 ± 0.015
24,ACCTAGTG,0.223 ± 0.013
25,CTCGCAGA,0.00155 ± 0.054

row,Sequence,PBM E-score of 8-mer
1,GCGCTAAC,0.4144 ± 0.0034
2,CCATGGCC,-0.263 ± 0.011
3,GGGGGTCA,-0.0111 ± 0.17
4,ATGCGAAC,0.13 ± 0.018
5,CCCAGAAC,-0.157 ± 0.065
6,TGGTGACA,0.409 ± 0.01
7,AGGTGAGA,0.486 ± 0.0024
8,AGCGCTAA,0.362 ± 0.02
9,AAAGACCG,-0.149 ± 0.032
10,AAACCTGA,0.0859 ± 0.12
11,AGCAGCAA,-0.118 ± 0.011
12,AGTGACAT,0.309 ± 0.017
13,GCACCTCA,0.35 ± 0.037
14,CTTTGCGA,0.0629 ± 0.022
15,CAGGTGTC,0.4791 ± 0.0044
16,CCACGTGC,0.149 ± 0.013
17,GCTGTCAC,0.3624 ± 0.0017
18,CGCGCGAA,0.3963 ± 0.00041
19,GGTGAGAC,0.3824 ± 0.0024
20,ATGAGAAA,-0.182 ± 0.17
21,CACCTATG,0.429 ± 0.011
22,CTAGGTCA,0.00648 ± 0.021
23,ATGGTTAC,-0.265 ± 0.029
24,CGGTTTGA,-0.1932 ± 0.0019

# — the supplement of paper PMC4166925
